# PubChem BioAssay (NCATS)
# Results filed as inconclusive are left out. Entries that show only a call come without a potency. Activity calls are given as the source filed them. Unless noted, calls come from the whole dose curve; as a rule, active = well fitted curve in the direction sought with a large enough effect; inconclusive = small, poorly fitted or top-dose-only effect, or another doubt; inactive = no such curve, though single readings can be large; an effect the other way counts as inactive or inconclusive.
# Legend:
# [1] = target: Luciferin 4-monooxygenase (Photinus pyralis) (UniProt P08659); experiment: Biochemical firefly luciferase enzyme assay for NPC (AID 624030);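 note: purified P. pyralis luciferase at 10 nM with luciferin and ATP substrate; series mostly up to about 59 µM; nearly all actives have a fitted effect of over 70% in size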
# Sequence of Luciferin 4-monooxygenase (Photinus pyralis) (P08659 whole entry, looked up): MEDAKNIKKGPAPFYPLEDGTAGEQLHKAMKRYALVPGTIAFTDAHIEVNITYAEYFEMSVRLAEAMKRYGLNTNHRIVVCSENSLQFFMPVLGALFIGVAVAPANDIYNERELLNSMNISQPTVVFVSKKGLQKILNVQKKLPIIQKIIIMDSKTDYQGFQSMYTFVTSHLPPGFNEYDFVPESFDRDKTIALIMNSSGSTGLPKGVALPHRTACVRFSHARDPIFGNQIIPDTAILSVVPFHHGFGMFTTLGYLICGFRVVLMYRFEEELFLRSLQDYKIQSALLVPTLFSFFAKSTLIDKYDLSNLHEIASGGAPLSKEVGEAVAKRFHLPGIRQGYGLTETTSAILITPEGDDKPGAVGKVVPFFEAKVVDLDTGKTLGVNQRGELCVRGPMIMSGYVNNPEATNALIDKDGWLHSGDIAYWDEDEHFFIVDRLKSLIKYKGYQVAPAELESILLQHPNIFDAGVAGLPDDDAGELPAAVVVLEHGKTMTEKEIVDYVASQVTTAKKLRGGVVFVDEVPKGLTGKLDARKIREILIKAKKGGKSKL
# Outline: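 Counter-screen for direct inhibition of the luciferase enzyme by approved-drug library compounds, run at 10 nM enzyme in 50 mM Tris acetate (final). Luminescence was read within 5 min of enzyme-buffer addition and normalized to PTC124 versus DMSO (0%).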
# [2] = S16 Schwann cell viability assay (CellTiter-Glo assay) (AID 624031);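 note: cellular ATP luminescence as a viability measure; series mostly up to about 58 µM; nearly all actives have a fitted effect of over 70% in size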
# Outline: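 Native S16 Schwann cells (rat), serum-containing medium, overnight attachment then 24 h drug exposure at 37 °C/5% CO2. CellTiter-Glo ATP signal; normalized to cell-free and vehicle wells.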
# [3] = S16 Schwann cell PMP22 intronic element firefly luciferase assay (AID 624032); note: nearly all actives have a fitted effect of over 30% in size; note: potency is the fitted concentration of half-maximal effect
# Outline: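 Rat S16 Schwann cells stably carrying a PMP22 intronic element-driven Fluc reporter were seeded overnight, then exposed to compounds for 24 h at 37 °C. Luminescence was normalized to PTC124 (positive control) and DMSO (0% activity).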
# [4] = target: Glutaminase kidney isoform, mitochondrial (Homo sapiens) (UniProt O94925); experiment: qHTS for Inhibitors of Glutaminase (GLS): LOPAC Validation (AID 624146);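 note: glutamate product detected by oxidase and peroxidase coupled Amplex red fluorescence gain; series mostly up to about 46 µM; nearly all actives have a fitted effect of over 60% in size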
# Sequence of Glutaminase kidney isoform, mitochondrial (Homo sapiens) (O94925 whole entry, looked up, canonical isoform): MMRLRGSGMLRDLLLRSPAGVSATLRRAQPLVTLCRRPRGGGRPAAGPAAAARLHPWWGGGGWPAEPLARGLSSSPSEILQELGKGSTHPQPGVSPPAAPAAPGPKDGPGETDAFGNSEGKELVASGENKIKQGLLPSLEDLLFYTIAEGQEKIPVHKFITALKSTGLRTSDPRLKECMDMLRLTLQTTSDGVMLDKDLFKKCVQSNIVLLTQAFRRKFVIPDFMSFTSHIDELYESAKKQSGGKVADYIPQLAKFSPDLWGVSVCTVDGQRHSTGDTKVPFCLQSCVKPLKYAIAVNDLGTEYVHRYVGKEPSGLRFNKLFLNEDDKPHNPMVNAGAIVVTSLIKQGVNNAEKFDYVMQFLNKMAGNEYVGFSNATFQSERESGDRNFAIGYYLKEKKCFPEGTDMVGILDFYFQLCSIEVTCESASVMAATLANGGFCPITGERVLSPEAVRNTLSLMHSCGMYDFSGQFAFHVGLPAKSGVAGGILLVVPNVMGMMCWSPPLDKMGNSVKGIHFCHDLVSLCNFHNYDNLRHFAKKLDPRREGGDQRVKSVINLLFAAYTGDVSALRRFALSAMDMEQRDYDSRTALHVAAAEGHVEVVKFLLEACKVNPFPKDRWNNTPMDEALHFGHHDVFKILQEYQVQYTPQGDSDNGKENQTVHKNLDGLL
# Outline: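 hKGA in 45 mM KH2PO4 (pH 8.2), 0.02% Tween-20 with compound, then 1mM L-Glutamine (stock as added) plus glutamate oxidase/HRP/Amplex red coupling mix. Fluorescence read initially and after 30 min at RT; signal change reflects glutamate formation.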
# [5] = qHTS of Trypanosoma Brucei Inhibitors: LOPAC Validation (AID 624147)
# Outline: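 In this concentration-response screen, enzyme-free wells defined baseline while DMSO plates tracked drift. Each reaction combined TbPYK, substrate, compound and 130 uM ADP for 45 min at room temperature. Kinase-Glo Plus luminescence gave the signal.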
# [6] = target: Glucagon-like peptide 1 receptor (Homo sapiens) (UniProt P43220); experiment: qHTS of GLP-1 Receptor Agonists: LOPAC Validation (AID 624148);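 note: higher luminescence signal means agonism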
# Sequence of Glucagon-like peptide 1 receptor (Homo sapiens) (P43220 whole entry, looked up): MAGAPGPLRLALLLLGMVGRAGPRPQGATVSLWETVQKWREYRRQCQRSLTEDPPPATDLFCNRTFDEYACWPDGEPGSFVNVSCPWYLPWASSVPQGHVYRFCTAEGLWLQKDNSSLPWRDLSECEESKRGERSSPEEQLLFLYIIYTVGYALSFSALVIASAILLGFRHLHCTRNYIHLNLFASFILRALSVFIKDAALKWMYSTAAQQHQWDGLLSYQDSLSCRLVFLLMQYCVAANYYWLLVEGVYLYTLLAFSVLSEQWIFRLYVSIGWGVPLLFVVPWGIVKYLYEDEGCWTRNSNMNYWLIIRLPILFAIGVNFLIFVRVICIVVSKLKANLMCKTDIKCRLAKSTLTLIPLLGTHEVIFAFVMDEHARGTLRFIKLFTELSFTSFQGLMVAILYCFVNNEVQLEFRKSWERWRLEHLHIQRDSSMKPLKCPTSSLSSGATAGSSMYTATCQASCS
# Outline: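 HEK293 cells stably co-expressing a cAMP-responsive luciferase reporter and a hypersensitive GLP-1R were plated 12 h at 37 °C and exposed to compounds for 4-6 hr at 37 °C, 5% CO2. Luminescence was read 12 min after adding detection reagent.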
# [7] = S16 Schwann cell PMP22 intronic element beta-lactamase assay (AID 624044; calls by dose curve; note: potency is the fitted concentration of half-maximal effect; nearly all actives have a fitted effect of over 15% in size)
# Outline: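 Rat S16 Schwann cells with beta-Lac driven by a PMP22 intronic element, compound-treated 24 h at 37 °C. LiveBLAzer FRET B/G read: 460 nm normalized to potassium clavulanate vs DMSO; 535 nm FRET as viability; concentration-effect curves classified.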
# [8] = target: Voltage-gated inwardly rectifying potassium channel KCNH2 (Homo sapiens) (UniProt Q12809); experiment: qHTS Assay for Small Molecule Inhibitors of the Human hERG Channel Activity (AID 588834);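 note: top concentration of the series differs between compounds; lower thallium flux fluorescence means stronger hERG block; nearly all actives have a fitted effect of over 50% in size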
# Sequence of Voltage-gated inwardly rectifying potassium channel KCNH2 (Homo sapiens) (Q12809 whole entry, looked up): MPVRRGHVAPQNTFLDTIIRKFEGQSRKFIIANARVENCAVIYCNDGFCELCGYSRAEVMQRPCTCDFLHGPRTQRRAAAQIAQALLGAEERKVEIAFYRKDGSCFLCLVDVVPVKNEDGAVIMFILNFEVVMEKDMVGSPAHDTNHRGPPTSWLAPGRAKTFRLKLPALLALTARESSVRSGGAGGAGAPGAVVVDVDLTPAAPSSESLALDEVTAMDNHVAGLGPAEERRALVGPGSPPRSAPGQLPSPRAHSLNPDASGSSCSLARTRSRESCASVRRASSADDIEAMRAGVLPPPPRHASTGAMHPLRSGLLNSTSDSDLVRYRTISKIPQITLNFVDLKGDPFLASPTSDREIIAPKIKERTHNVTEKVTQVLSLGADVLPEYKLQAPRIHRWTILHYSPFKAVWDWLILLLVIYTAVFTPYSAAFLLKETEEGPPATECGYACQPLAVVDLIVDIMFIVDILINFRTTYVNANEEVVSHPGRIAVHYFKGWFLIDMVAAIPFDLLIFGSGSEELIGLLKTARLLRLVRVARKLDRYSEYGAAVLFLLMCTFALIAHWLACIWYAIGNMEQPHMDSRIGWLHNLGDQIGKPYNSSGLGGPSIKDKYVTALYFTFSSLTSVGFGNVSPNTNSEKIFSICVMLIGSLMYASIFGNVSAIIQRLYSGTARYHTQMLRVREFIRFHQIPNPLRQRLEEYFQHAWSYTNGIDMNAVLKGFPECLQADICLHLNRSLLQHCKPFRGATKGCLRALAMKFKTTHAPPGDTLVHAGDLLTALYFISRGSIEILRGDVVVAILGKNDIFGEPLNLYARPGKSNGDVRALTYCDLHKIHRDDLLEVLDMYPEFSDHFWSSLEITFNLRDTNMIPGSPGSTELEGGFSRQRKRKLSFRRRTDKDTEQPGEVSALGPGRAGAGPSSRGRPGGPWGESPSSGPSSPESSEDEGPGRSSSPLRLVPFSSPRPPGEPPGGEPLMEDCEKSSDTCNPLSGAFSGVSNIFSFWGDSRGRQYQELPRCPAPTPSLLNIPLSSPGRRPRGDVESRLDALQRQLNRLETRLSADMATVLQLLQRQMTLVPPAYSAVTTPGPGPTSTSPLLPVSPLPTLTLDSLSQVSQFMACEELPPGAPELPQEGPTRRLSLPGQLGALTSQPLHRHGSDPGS
# Outline: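 U2OS cells BacMam-transduced with hERG, 2000 cells/well, compound ~10 min at 37 °C before stimulation buffer. FluxOR thallium flux fluorescence read kinetically on FDSS; decrease indicates block; AC50 from Hill fits.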
compound,measurement,setting,value
CCCN1CCC[C@@H]2Cc3[nH]ncc3C[C@H]21,Potency,[1],inactive
same,Potency,[2],inactive
same,Potency,[3],inactive
same,Potency,[4],inactive
same,outcome,[5],inactive
same,outcome,[6],inactive
O=c1[nH]c2ccccc2n1CCCN1CCC(n2c(=O)[nH]c3cc(Cl)ccc32)CC1,Potency,[3],36.1 µM (active)
same,Potency,[4],inactive
same,outcome,[5],inactive
same,outcome,[6],inactive
CC(C)=CCOc1c2occc2cc2ccc(=O)oc12,outcome,[5],inactive
same,outcome,[6],inactive
COc1cc([C@@H]2c3cc4c(cc3[C@H](O)[C@H]3COC(=O)[C@H]23)OCO4)cc(OC)c1OC,Potency,[3],0.0128 µM (active)
same,Potency,[7],0.0224 µM (active)
CNCC[C@H](Oc1cccc2ccccc12)c1cccs1,Potency,[3],20.3 µM (active)
COc1ccc(C(CN(C)C)C2(O)CCCCC2)cc1 (stereo unspecified),Potency,[8],inactive
same,Potency,[2],inactive
same,Potency,[3],inactive
same,Potency,[4],inactive
same,outcome,[5],inactive
same,outcome,[6],inactive
CC(=O)Nc1nnc(S(N)(=O)=O)s1,Potency,[3],inactive
CCCN1CCC[C@@H]2Cc3nc(N)ncc3C[C@H]21,Potency,[8],inactive
same,Potency,[4],inactive
same,outcome,[5],inactive
same,outcome,[6],inactive
